# In the library only some 18% were active in any assay of this set; here they are far more common.
# KAT2A inh: GCN5L2 (KAT2A) acetyltransferase inhibition; AID 504327; GCN5L2 HAT assay, ThioGlo1 CoA-SH fluorescence; Potency, µM (titrated, usually from 58.9 µM), most hits filed as inhibitors; 0.21% of 390,000 active; Q92830
#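 qHTS, 1536-well. 20nM enzyme, pH 7.5 HEPES/EDTA/Tween-20 buffer; 15 min compound preinc., RT. Start: 75uM H3(1-25), 70uM AcCoA, 50uM ThioGlo1. Read Ex340/Em540 at t=0 (autofluorescence flag) and t=20 min.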
# TDP1 inh: blocks human tyrosyl-DNA phosphodiesterase 1. Q9NUW8. recombinant TDP1, AlphaScreen DNA substrate cleavage. Potency, µM (doses to about 130 µM), usual class: inhibitors. 0.28% of 350,000 active; also: nearly all actives have a fitted effect of over 40% in size
#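 Compounds were preincubated with Tdp1 (1 nM final) for 15 min at room temperature before substrate (15 nM final) started a 5 min reaction; beads (10 ug/ml final) were then added for 10 min before AlphaScreen detection.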
# PLK1 PBD block: inhibitors of human PLK1 polo-box domain binding; P53350; Plk1 PBD binding of FITC phosphopeptide, fluorescence polarization; Potency, µM, actives largely listed as inhibitors; 2.8% of 360,000 active; AID 720504; also: series mostly up to about 57 µM; nearly all actives have a fitted effect of over 65% in size
# DT40 TDP1 CPT: DT40-hTDP1 cell growth loss with CPT; chicken DT40 Tdp1-/-;hTDP1 cells + 20 nM CPT, ATP luminescence, 48 h; Potency, µM (titrated, usually from 46.2 µM), hits mostly inhibitors; 12% of 420,000 active; also: nearly all actives have a fitted effect of over 55% in size
#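 Chicken DT40 Tdp1-/- cells complemented with human TDP1, 400 cells/well, exposed to compounds plus 20 nM camptothecin for at least 48 h at 37 C; viability read as ATP content by CellTiter-Glo luminescence.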
# DT40 TDP1 no CPT: qHTS for Inhibitors of human tyrosyl-DNA phosphodiesterase 1 (TDP1): qHTS in cells in absence of CPT; 15% of 420,000 active; Potency, µM (titrated, usually from 46.2 µM), hits mostly inhibitors; DT40 Tdp1-/- hTDP1 cells, no CPT, ATP luminescence, 48 h; also: nearly all actives have a fitted effect of over 55% in size
#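 A cellular qHTS used chicken DT40 cells lacking endogenous Tdp1 but carrying stably transfected human TDP1. Compounds were applied without camptothecin, and cell growth kinetics were judged by ATP-dependent luminescence after ≥48 hr.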
# VDR inh: blocks the human vitamin D receptor. P11473. VDR-SRC2-3 peptide fluorescence polarization, 2 h. Potency, µM, actives largely listed as inhibitors. 0.93% of 400,000 active
# Target sequence (P11473 whole entry, looked up): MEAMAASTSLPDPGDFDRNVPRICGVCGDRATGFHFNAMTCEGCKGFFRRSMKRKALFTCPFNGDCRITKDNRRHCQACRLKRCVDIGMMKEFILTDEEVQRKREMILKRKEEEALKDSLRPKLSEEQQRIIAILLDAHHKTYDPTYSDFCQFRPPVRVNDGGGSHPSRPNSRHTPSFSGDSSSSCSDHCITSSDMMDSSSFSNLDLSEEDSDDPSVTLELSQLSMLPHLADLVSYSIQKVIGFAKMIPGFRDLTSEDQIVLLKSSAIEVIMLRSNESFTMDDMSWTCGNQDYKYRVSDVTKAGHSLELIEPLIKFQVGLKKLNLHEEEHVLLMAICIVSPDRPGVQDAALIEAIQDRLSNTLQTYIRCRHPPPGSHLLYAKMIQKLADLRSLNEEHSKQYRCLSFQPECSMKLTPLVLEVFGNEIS
#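 The screen uses fluorescence polarization to detect compounds that interfere with recruitment of the SRC2-3 coactivator peptide to VDR; plates are read after 2 h at room temperature.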
# Numbers stand for hits; - = inactive; ? = inconclusive; . = no result shown; ! = a repeat was not active; [ ] = another dose, or the depositor's remark. Calls follow the shape of the dose curve; as a rule, active = well fitted curve in the direction sought with a large enough effect; inconclusive = small, poorly fitted or top-dose-only effect, or another doubt; inactive = no such curve, though single readings can be large; an effect the other way counts as inactive or inconclusive.
SMILES,KAT2A inh,TDP1 inh,PLK1 PBD block,DT40 TDP1 CPT,DT40 TDP1 no CPT,VDR inh
C/C(CC(=O)Nc1ccccn1)=N\NC(=O)c1ccccc1,-,-,.,.,.,.
O=C(c1ccc2c(c1)N(Cc1ccc(Cl)cc1)C(=O)c1ccccc1S2(=O)=O)N1CCCC1,-,-,.,21µM,26µM,-
COc1cc(/C=C/C(=O)c2c(O)cc(C)oc2=O)cc(OC)c1O,-,-,-,?,?,22µM!
O=C(O)c1ccccc1NS(=O)(=O)c1ccc(NNC(=S)Nc2ccc(OC(F)F)cc2)c([N+](=O)[O-])c1,22.4µM,-,10.6µM,?,-,?
O=C(O)c1cccc(S(=O)(=O)Nc2ccc(O)c(Sc3nc4ccccc4s3)c2)c1,-,-,21µM,-,-,-
O=C(/C=C/c1ccccc1Cl)NC1CCS(=O)(=O)C1 (centres undefined),-,-,3.8µM,21µM,18µM,?
Cc1cc([N+](=O)[O-])nn1CC(=O)N/N=C/c1ccccc1O,-,-,-,8.2µM,18µM,-
O=C(NCCN1CCN(c2ccccc2)CC1)C1CCN(S(=O)(=O)c2cccc3nonc23)CC1,1.78µM,-,-,-,?,-
COC(=O)c1ccc(NC(=S)NC(=O)c2cc(-c3ccccc3)nc3ccccc23)cc1,-,-,-,?,?,-
CCC1CCCCN1CCCCOc1cccc(Cl)c1 (centres undefined),-,.,-,?,?,-
O=C(NCCCN1CCN(c2ccccc2F)CC1)c1cc2c(Cl)nc3ccccc3c2s1,-,-,.,16.4µM,14.6µM,-
CCC(=O)N1CCN(c2ccc(NC(=O)COc3ccccc3Cl)cc2)CC1,-,-,-,16µM,26µM,-
Cc1ccc(OCCCC(=O)Nc2ccc(N3CCOCC3)cc2)c(C)c1,-,-,-,-,-,-
CC(C)(C)C(=O)NCc1ccc(C(=O)CSc2nnc(-c3ccncc3)n2C2CC2)s1,-,-,-,-,-,-
COc1cccc(C(=O)NN2C(=S)N(c3ccccc3)C(=O)C2CC(N)=O)c1 (centres undefined),-,-,-,-,-,-
O=C(/C=C/Nc1cccc(C(F)(F)F)c1)c1ccco1,-,-,-,-,-,-
O=C(Nc1nc2cc3c(cc2s1)OCO3)C1=COCCO1,-,-,-,8.2µM,13µM,-
NC(=NCCc1c[nH]c2ccccc12)NS(=O)(=O)c1ccc2ccccc2c1,-,-,-,4.6µM,5.2µM,-
C=C1c2cccc(O)c2C(O)=C2C(=O)[C@@]3(O)C(O)=C(C(N)=O)C(=O)[C@@H](N(C)C)[C@@H]3[C@@H](O)[C@H]12,3.5µM,.,.,.,.,?
CC1(C(=O)NS(=O)(=O)c2ccccc2C(F)(F)F)CCN1C(=O)c1cccc(F)c1 (centres undefined),.,.,-,-,-,.
CC(C)n1cnc2c(Nc3cccc(Cl)c3)nc(NCCCO)nc21,-,-,-,21µM,16µM,-
CN(C)c1ccc(O)c2c1C[C@H]1C[C@H]3[C@@H](N(C)C)C(=O)C(C(N)=O)=C(O)[C@]3(O)C(=O)C1=C2O,-,.,.,.,.,-
CC1(Cc2cccc(C(F)(F)F)c2)C(=O)Nc2ccc(-c3ccc(F)c(Cl)c3)cc21 (centres undefined),.,.,-,?,23µM,.
CC1(C)CC(=O)C([N+](=O)[O-])=C(NCCCC(=O)O)C1,-,-,-,-,-,-
CCOc1cccc(C(=O)Nc2cccc(NC(=O)c3ccco3)c2)c1,-,-,?,-,?,-
SMILES,KAT2A inh,TDP1 inh,PLK1 PBD block,DT40 TDP1 CPT,DT40 TDP1 no CPT,VDR inh
Cc1cc2ccccc2n1CCNC(=O)C1CC1,-,.,-,14.6µM,-,-
COCCCn1c(C(=O)NC2CCCCC2C)cc2c(=O)n3cccc(C)c3nc21 (centres undefined),-,-,-,16µM,21µM,-
Cc1oc2c(CN(C)C)c(O)ccc2c(=O)c1-c1cscn1,-,-,-,-,-,-
C=C1C(=O)[C@]23[C@H](O)[C@H]1CC[C@H]2[C@@]12COC3(O)[C@H](O)[C@@H]1C(C)(C)CC[C@@H]2O,-,-,.,.,.,7.1µM
COc1ccccc1CNC(=O)c1cccc(S(=O)(=O)N2CCN(c3ccc(F)cc3)CC2)c1,-,-,-,?,12µM,-
O=S1(=O)c2ccc(Br)cc2OC(COCc2ccccc2)CN1Cc1ccccc1 (centres undefined),-,-,23.8µM,?,?,?
COc1cc(/C=c2\sc3n(c2=O)C(c2ccccc2)C(c2ccccc2)=NN=3)ccc1O (centres undefined),-,-,-,?,15µM,-
CC(C)(C)C1CCc2nc(NC(=O)Cc3cn4ccsc4n3)sc2C1 (centres undefined),-,-,-,-,?,-
COc1ccc(CCNCC(=O)Nc2ccc(C)c(Br)c2)cc1OC,-,.,-,9.2µM,?,-
Cn1c2ccccc2c2cc(/C=N/NC(=O)c3cc(O)cc(O)c3)ccc21,-,.,-,?,?,-
CC(C)Cn1c(N)c(C(=O)CSc2ncnc3sc4c(c23)CCCC4)c(=O)n(C)c1=O,-,-,-,-,-,-
COc1ccc(-c2nc3cnc(N4CCN(C)CC4)nc3n(C)c2=O)cc1,-,.,.,?,?,-
CC1CN(CCC(=O)N2CCCC(C(=O)c3nccn3C)C2)Cc2cc(Cl)ccc2O1 (centres undefined),.,.,.,-[9.04 µM],-,.
CCC(c1nnnn1C(C)(C)CC)N(CCCO)Cc1cc2cccc(C)c2[nH]c1=O (centres undefined),-,-,-,-,-,-
CCN1CCC(N(Cc2cccc(OC)c2)C(=O)Nc2ccc(C)cc2Cl)CC1,-,-,.,?,18.4µM,-
OC1(c2cccnc2)CCN(Cc2ccc3c(c2)CN(Cc2ccc4nsnc4c2)CCO3)CC1,.,.,.,-[9.04 µM],?,.
C[C@@H]1[C@H](O)C[C@@]23COC(=O)C2=CCCC3[C@@]1(C)CCC1COC(=O)C1 (some centres undefined),?,.,-,-,-,-
COc1ccc(Cl)cc1NC(=O)c1cc(-c2ccc3c(c2)OCO3)on1,-,-,.,-,-,-
CCOC(=O)C1=C[C@@H](C)N(S(=O)(=O)c2ccc(C)cc2)[C@H]1c1ccccc1,.,.,-,?,?,.
COc1cc(/C=C(\C#N)C(=O)NC2CCCCC2)ccc1OCc1ccc(C(=O)O)cc1,-,-,-,?,-,?
CC(C)(C)c1nnc(NC(=O)C2CCN(c3ncccn3)CC2)s1,-,-,-,-,-,-
CCOc1ccc(NC(=O)c2oc3ccccc3c2NC(=O)Cc2cccs2)cc1,-,-,.,?,?,-
COC(=O)c1ccc(Cl)cc1NC(=O)N(Cc1ccc(OC)cc1)C1CCN(C(C)=O)CC1,-,-,.,?,7.31µM,-
O=C(Nc1ccc(Nc2ccccc2)cc1)c1c(Cl)cccc1Cl,.,.,-,?,21µM,-
CC1CC(C)CN(c2nc(N(C)c3ccccc3)nc(N)c2[N+](=O)[O-])C1 (centres undefined),-,.,-,?,13µM,-
